The record followed here is PubChem BioAssay AID588330 (National Center for Advancing Translational Sciences (NCATS), 2011).

Inconclusive results are not listed. The source made the active and inactive calls. The call rests on the fitted dose curve; in most records, active means well fitted inhibition curve with a large enough effect; inconclusive means small, poorly fitted or top-dose-only effect; inactive means flat fitted curve, though single readings scatter.

In the assay the test system is 6-phosphofructokinase (Trypanosoma brucei). The assay is described as follows: Confirmatory Assay to Find Inhibitors of T. brucei phosphofructokinase: High ATP. The note with it: T. brucei PFK, Kinase-Glo luminescence; series mostly up to 57.5 µM. The source says: Various species of the protozoan family Trypanosomatidae are responsible for a range of serious human diseases in tropical and subtropical areas of the world. […] Many of the disorders caused by trypanosomatids are fatal if left untreated, but most currently used drugs are inefficient and toxic. […] Oxidative metabolism involving the mitochondrial tricarboxylic acid cycle and oxidative phosphorylation are repressed in these parasites, and recent RNA interference (RNAi) experiments have shown that even partial depletion of certain individual glycolytic enzymes can lead to the death of cultured parasites. One such glycolytic enzyme, phosphofructokinase (PFK), catalyzes the formation of fructose-1,6-bisphosphate (F1,6BP) and ADP from fructose-6-phosphate (F6P) and ATP, and in many metabolic circumstances makes an important contribution to the control of flux through the glycolytic pathway. As a specific glycolytic target, PFK is particularly attractive as it catalyzes the first irreversible step in glycolysis, and structural and kinetic studies have shown very substantial and essential differences from corresponding host enzymes, allowing for the discovery of parasite-selective inhibitors. A luminescent secondary assay was also performed that used luciferase-based nucleotide detection ([…]) similar to the qHTS, but that alternatively used saturating concentrations (10x Km concentrations) of ATP or F6P to determine if inhibitor potencies were shifted due to particular substrate competition. […] NIH Molecular Libraries Probe Production Network [MLPCN] NIH Chemical Genomics Center [NCGC] Grant: 1 R03 MH092153-01 PI Name: Malcolm Walkinshaw, University of Edinburgh
Substrate buffer was dispensed into white, solid 1536-well plates at 3 uL/well in 0.1M triethanolamine (TEA) buffer, pH 8.0, containing final concentrations of 5 mM MgCl2 and 0.01% Tween20. Standard substrate buffer contained 0.5mM fructose-6-phosphate (F6P) and 0.1mM ATP, high ATP substrate buffer contained 0.5mM fructose-6-phosphate (F6P) and 1mM ATP, high F6P substrate buffer contained 5mM fructose-6-phosphate (F6P) and 0.1mM ATP, and high ATP/F6P buffer contained 5mM fructose-6-phosphate (F6P) and 1mM ATP. Then, 23nl of compounds or DMSO were delivered to each well using a pin tool. One uL of T. brucei PFK (0.1M TEA, 0.01% Tween20, 0.1% bovine serum albumin (BSA) and 1.25nM PFK, final concentrations) was then dispensed, and plates were incubated at room temperature for 45 min. The luminescent detection reagent, Kinase-Glo Plus (Promega), was then added at 2ul/well and incubated for ten minutes at room temperature. The plates were measured on a ViewLux plate reader for luminescent signal using a clear filter with a one second exposure. The %Activity was determined from the corrected luminescence values. 1x (1.25nM) and 0x PFK enzyme controls (untreated) were included to normalize %Activity of identified inhibitors; 0x enzyme values corresponded to 100%Activity (full inhibition), while 1x PFK enzyme values were used to normalize 0% Activity (no inhibition).
Background: Kinase-Glo measures the ATP left after a reaction by luminescence.
For `Cc1cc(NS(=O)(=O)c2ccc(NC(=O)Cc3ccc4ccccc4c3)cc2)no1`, the Potency is 5.8 µM (active).

For the molecule `Cc1cc(NS(=O)(=O)c2ccc(N(C)C(=O)Cc3ccc(Cl)c(Cl)c3)cc2)no1`, the Potency is 1.3 µM (active).

For the molecule `Cc1cc(NS(=O)(=O)Cc2ccc(NC(=O)Cc3ccc(Cl)c(Cl)c3)cc2)no1`, the Potency is 4.11 µM (active).

On to `Cc1cc(NS(=O)(=O)c2ccc(NCCc3ccc(Cl)c(Cl)c3)cc2)no1`, for which the Potency is 16.3 µM (active).

For `CCOC(=O)c1cccc(NS(=O)(=O)c2ccc(NC(=O)Cc3ccc(Cl)c(Cl)c3)cc2)c1`, the Potency result is “inactive”.

For the molecule `Cc1cc(N[S+](=O)([O-])c2ccc(NC(=O)Cc3ccc(Cl)nc3)cc2)no1`, the Potency is 18.3 µM (active).

Consider `O=C(Cc1ccc(Cl)c(Cl)c1)Nc1ccc(S(=O)(=O)Nc2ccon2)cc1`, for which the Potency was 0.326 µM (active).

Turning to `Cc1cc(NS(=O)(=O)c2ccc(NC(=O)CCc3ccc(Cl)c(Cl)c3)cc2)no1`, the Potency was 16.3 µM (active).

In the case of `Cc1cc(NS(=O)(=O)c2ccc(NC(=O)Cc3ccc(C)c(C)c3)cc2)no1`, the Potency is 18.3 µM (active).

As for `Cc1cc(NS(=O)(=O)c2ccc(NC(=O)Cc3ccc(Cl)c(C(F)(F)F)c3)cc2)no1`, the Potency was 0.919 µM (active).

For `Cc1cc(NS(=O)(=O)c2cccc(NC(=O)Cc3ccc(Cl)c(Cl)c3)c2)no1`, the Potency was 18.3 µM (active).

Consider `CN(C)c1cccc(NS(=O)(=O)c2ccc(NC(=O)Cc3ccc(Cl)c(Cl)c3)cc2)c1`, for which the Potency is 23.1 µM (active).

For `O=C(Cc1ccc(Cl)c(Cl)c1)Nc1ccc(S(=O)(=O)Nc2cccc(O)c2)cc1`, the Potency was 2.91 µM (active).

As to `Cc1cc(NS(=O)(=O)c2ccc(NC(=O)Cc3ccc(Cl)c(Cl)c3)cc2)no1`, the Potency is 0.517 µM (active).

With `Cc1cc(NS(=O)(=O)c2ccc(NC(=O)Cc3ccc(C)c(F)c3)cc2)no1`, the Potency was 8.19 µM (active).

Turning to `Cc1cc(NC(=O)c2ccc(NC(=O)Cc3ccc(Cl)c(Cl)c3)cc2)no1`, the Potency entry was “inactive”.

Turning to `Cc1cc(NS(=O)(=O)c2ccc(NC(=O)Cc3ccc(Cl)cc3Cl)cc2)no1`, the Potency is 6.51 µM (active).

As for `COc1ccc(CC(=O)Nc2ccc(S(=O)(=O)Nc3cc(C)on3)cc2)cc1C`, the Potency entry was “inactive”.

Consider `Cc1cc(NS(=O)(=O)c2ccc(C(=O)NCc3ccc(Cl)c(Cl)c3)cc2)no1`, for which the Potency was 4.61 µM (active).

In the case of `O=C(Cc1ccc(Cl)c(Cl)c1)Nc1ccc(S(=O)(=O)Nc2cccc(C(=O)O)c2)cc1`, the Potency was 1.03 µM (active).

On to `COc1ccc(CC(=O)Nc2ccc(S(=O)(=O)Nc3cc(C)on3)cc2)cc1OC`, for which the Potency result was “inactive”.

As to `O=C(Cc1ccc(Cl)c(Cl)c1)Nc1ccc(S(=O)(=O)Nc2ccc(C(=O)O)cc2)cc1`, the Potency was 0.919 µM (active).

For `O=C(Cc1ccc(Cl)c(Cl)c1)Nc1ccc(S(=O)(=O)Nc2cncnc2)cc1`, the Potency was 1.3 µM (active).

For `O=C(Cc1ccc(Cl)c(Cl)c1)Nc1ccc(S(=O)(=O)O)cc1`, the Potency is 1.03 µM (active).

Take `Cc1cc(NS(=O)(=O)c2ccc(NC(=O)Cc3ccc(Cl)c(F)c3)cc2)no1`: the Potency is 1.03 µM (active).

`Cc1cc(N[S+](=O)([O-])c2ccc3cc(NC(=O)Cc4ccc(Cl)c(Cl)c4)ccc3c2)no1`: the Potency was 6.51 µM (active).

Take `Cc1cc(NS(=O)(=O)c2ccc(NC(=O)Cc3ccc(Cl)c(Cl)c3)cc2)n(C)n1`: the Potency is 1.83 µM (active).

In the case of `Cc1cc(N(C)S(=O)(=O)c2ccc(NC(=O)Cc3ccc(Cl)c(Cl)c3)cc2)no1`, the Potency was 3.26 µM (active).

With `O=C(Cc1ccc(Cl)c(Cl)c1)Nc1ccc(S(=O)(=O)Nc2ccn[nH]2)cc1`, the Potency was 0.73 µM (active).

Consider `Cc1cc(NS(=O)(=O)c2ccc(NC(=O)Cc3cccc(Cl)c3)cc2)no1`, for which the Potency is 6.51 µM (active).

As to `Cc1cc(NC(=O)c2csc(NC(=O)Cc3ccc(Cl)c(Cl)c3)n2)no1`, the Potency result was “inactive”.

For the molecule `Cc1cc(NS(=O)(=O)c2ccc(NC(=O)Cc3ccc(Cl)cc3)cc2)no1`, the Potency was 2.91 µM (active).

With `Cc1cc(NS(=O)(=O)c2ccc(NC(=O)Cc3ccc(Cl)c(Cl)c3)cc2)on1`, the Potency is 0.517 µM (active).

Consider `O=C(Cc1ccc(Cl)c(Cl)c1)Nc1ccc(S(=O)(=O)Nc2ccccc2)cc1`, for which the Potency is 13 µM (active).
